Rows were chosen to be rich in hits. Some 2.4% of all compounds tested hit in one or more screens of this group.
D2 ag-1: activates the human D2 dopamine receptor; P14416; DiscoveRx PathHunter D2 beta-arrestin, luminescence, 90 min; 100% = 57 uM dopamine signal; activation, % (concentration not given with the values); hit rate 0.084% among 360,000; AID 624465; in the data active = activation above about 40%; inconclusive = between about 15% and that limit
Target sequence (P14416 whole entry, looked up): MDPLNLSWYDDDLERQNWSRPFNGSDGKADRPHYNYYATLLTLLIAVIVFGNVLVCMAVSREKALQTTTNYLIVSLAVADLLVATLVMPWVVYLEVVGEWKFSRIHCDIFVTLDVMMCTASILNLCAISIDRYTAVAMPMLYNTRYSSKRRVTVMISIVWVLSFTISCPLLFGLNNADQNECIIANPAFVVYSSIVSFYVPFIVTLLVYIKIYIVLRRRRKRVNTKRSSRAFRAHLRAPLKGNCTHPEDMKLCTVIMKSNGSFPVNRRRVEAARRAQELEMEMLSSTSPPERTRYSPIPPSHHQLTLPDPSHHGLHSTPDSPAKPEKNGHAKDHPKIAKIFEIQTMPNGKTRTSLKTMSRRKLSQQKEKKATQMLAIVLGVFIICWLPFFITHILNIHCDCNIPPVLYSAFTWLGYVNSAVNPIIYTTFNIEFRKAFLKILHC
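DiscoveRx PathHunter D2 beta-arrestin cells (2,100/well) attached overnight, then compound-stimulated 90 min at 37 C in HBSS/10 mM HEPES/0.1% Tween-20 buffer; beta-galactosidase complementation read by luminescence after 1 h at ambient temperature. Dopamine 57 uM final (EC100) as control.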
D2 antag: antagonizes the human D2 dopamine receptor; inhibition, % at 10 µM; AID 485344; HEK293 TREx D2 cells, calcium flux, dopamine EC80; hit rate 2% among 340,000; P14416; in the data active = inhibition above about 30%; inactive = below that, where a call was filed; also: 0% is about no effect
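In this primary screen, negative modulation is detected by tracking calcium flux after an EC80 dopamine challenge in inducible HEK293 T-REx D2 cells preexposed to test compound for 180 s.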
D2 PAM-1: human D2 receptor positive allosteric modulation | P14416 | DiscoveRx D2 beta-arrestin cells, luminescence, 90 min; 100% = 57 uM dopamine signal | potentiation, % (no concentration beside the values) | hit rate 0.23% among 360,000 | AID 624464; in the data active = potentiation above about 50%; inconclusive = mostly about 30% to 49%
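PathHunter beta-arrestin assay in DiscoveRx D2 cells. Compounds were added with an EC20 of dopamine (50 nM final) for 90 min at 37 deg C. Luminescence was read 1 h after detection reagent, with 57 uM dopamine as the EC100 control.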
D2 PAM-2: positive allosteric modulators of human D2 dopamine receptor; hit rate 0.34% among 340,000; AID 485347; potentiation, % at 10 µM; HEK293 T-REx D2, calcium flux, EC20 dopamine potentiation;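 active = potentiation over 3 SD above the plate norm, cut at about 30% in these data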; also: 0% is about no effect
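Cells plated with tetracycline inducer and held overnight at 30 C; calcium dye loaded 30–90 min at room temperature; baseline taken, compound added and read 180 s; EC20 dopamine then added and read 180 s.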
D2 ag-2: activates the human D2 dopamine receptor; P14416; HEK293 T-REx D2 cells, calcium flux agonist mode; activation, % at 2 µM; hit rate 0.53% among 340,000; AID 485358;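 active = activation over 3 SD above normal in the single-dose calcium agonist read, cut at about 30% in these data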; also: 0% is about no effect
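Tetracycline-induced HEK293 T-REx cells with force-coupled D2 receptor, plated overnight at 30 C, loaded with no-wash calcium dye. After a 10 s baseline, compound was pin-added and calcium flux read kinetically for 180 s; calcium rises flagged agonists.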
D3 ag: activates human D3 dopamine receptor beta-arrestin recruitment | Potency, µM (titrated, usually from 76.9 µM), inactives show at the highest dose activation, actives largely listed as activators | shares compounds with D2 ag-2 | DiscoveRx D3 beta-arrestin cells, luminescence, 90 min | hit rate 4% among 2,300;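 also: potency is read from the fitted curve at half-maximal effect; 100% = dopamine control response; nearly all actives have a fitted effect of over 70% in size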
D2 ag-3: counter-screen for D3 agonists: human D2 dopamine receptor agonism; Potency, µM (titrated, usually from 76.9 µM), for inactives: at the highest dose activation, actives largely listed as activators; DiscoveRx PathHunter D2 beta-arrestin, luminescence, 90 min; response scale: percent relative to full dopamine signal; AID 720507; shares compounds with D2 ag-2; hit rate 5.9% among 2,300; also: potency is read from the fitted curve at half-maximal effect; % of control where 0% means no effect; nearly all actives have a fitted effect of over 70% in size
Active calls of the source: *; ? = inconclusive; . = not tested or not shown; ! = not confirmed by another sample. Unless noted, calls follow the shape of the dose curve; as a rule, active = well fitted activation curve with a large enough effect; inconclusive = small, poorly fitted or top-dose-only effect; inactive = flat fitted curve, though single readings scatter.

SMILES	D2 ag-1	D2 antag	D2 PAM-1	D2 PAM-2	D2 ag-2	D3 ag	D2 ag-3
NC(=O)c1ccc(NC(=O)CN2CCN(C(=O)c3ccco3)CC2)cc1	12.5	.	-1.2	.	.	?	?
Cc1oc(-c2cccs2)nc1CN1CCC(C(=O)N2CCCC2)CC1	-3.9	23.2	-11.3	-9.5	-1.8	.	.
CC(CCc1ccc(O)cc1)NCc1ccc(Br)cc1 (configuration not stated)	0.5	31.7*	-16.0	-14.6	38.8*	?	2.2%
COc1ccccc1CNC(=O)c1ccc2c(c1)sc1nc(-c3ccc(F)cc3)cn12	.	.	.	11.3	-1.1	.	.
O=C(Cn1ncc2c([nH]c3ccccc32)c1=O)NCCCN1CCN(c2ccccc2)CC1	?	103.1*	-26.7	-2.2	-1.4	12.5%	?
O=C(NCCCN1CCN(c2ccccc2F)CC1)Nc1ccc(F)cc1	13.5	80.7*	-4.2	-20.4	75.7*	-1.0%	?
c1ccc(CCNCCOc2ccccc2)cc1	13.6	48.1*	-6.9	-25.3	56.1*	0.5%	11.1%
COc1cccc(-c2nnc(SCC(=O)N(C)c3ccccc3)o2)c1	.	.	.	-3.4	-0.3	.	.
Cc1ccc(S(=O)(=O)c2cn(C)c3cc(N4CCCC(C)C4)c(F)cc3c2=O)c(C)c1 (configuration not stated)	.	.	.	4.9	-0.3	.	.
CC(Oc1ccc(Br)cc1)C(=O)NNC(=O)CCN1CCN(c2ccccc2)CC1 (configuration not stated)	4.0	61.5*	-36.2	-14.9	38.4*	39.5%	?
O=C(NNC1CC(=O)N(c2ccc(Cl)cc2)C1=O)c1ccco1 (configuration not stated)	-2.5	2.5	-9.3	-2.9	0.5	.	.
COc1ccccc1NC(=O)Cn1cc(S(=O)(=O)Cc2ccccc2)c2ccccc21	.	.	.	6.0	.	.	.
O=S(=O)(NCc1ccc(F)cc1)c1cc(Br)ccc1Br	-0.7	4.4	-3.0	-15.1	-0.8	-1.5%	-5.0%
NS(=O)(=O)c1ccc(CCNC(=O)COC(=O)CCN2C(=O)C3CC=CCC3C2=O)cc1 (configuration not stated)	1.6	-9.2	-9.2	8.3	-0.3	.	.
O=C(NCCc1ccccc1Cl)c1ccc(Cn2c(=O)c3cccn3c3cccnc32)cc1	.	.	.	-5.6	-0.4	.	.
CCOC(=O)N1CCC(N2CCN(Cc3ccccc3)C(CCO)C2)CC1 (configuration not stated)	?	76.2*	-2.2	-13.0	78.4*	-0.4%	?
CC(=O)N1CCc2cc(C(=O)CN3CCN(c4ccccn4)CC3)ccc21	?	93.4*	23.6	-28.7	86.8*	1.58µM*	1.12µM*
COC(=O)[C@@H](NC(=O)Nc1ccc(S(N)(=O)=O)cc1)C(C)C	-4.2	3.5	-9.3	-21.8	69.1*	-2.2%	0.2%
OCCNCC1(O)C2CC3CC(C2)CC1C3 (configuration not stated)	-0.4	0.5	-12.1	-1.7	0.5	.	.
CC(OC(=O)Cc1ccc(Cl)cc1)C(=O)NC1CCCCC1C (configuration not stated)	1.3	-2.9	0.8	0.7	-0.3	-0.4%	-3.4%
CCOc1ccc(NC(=S)NC(=O)c2c(Br)cnn2C)c([N+](=O)[O-])c1	-4.9	4.5	-5.5	-15.8	47.8*	-5.1%	1.4%
Cc1ccc2nc(N(Cc3cccnc3)C(=O)c3ccco3)sc2c1	.	.	.	-6.2	0.3	.	.
O=C(NCC(c1ccco1)N1CCN(c2ccccc2F)CC1)C1CCCCC1 (configuration not stated)	?	59.2*	-6.4	-31.1	76.8*	?	?
Cc1nn(C(=O)c2cccc([N+](=O)[O-])c2C)c(C)c1S(=O)(=O)N1CCOCC1	.	.	.	8.4	-0.9	.	.
Nc1nc(CN2CCN(c3ccccc3F)CC2)nc(N2CCCc3ccccc32)n1	?	78.7*	12.5	-16.7	81.8*	?	?
SMILES	D2 ag-1	D2 antag	D2 PAM-1	D2 PAM-2	D2 ag-2	D3 ag	D2 ag-3
COC(=O)c1[nH]c2cc(C)ccc2c1NC(=O)CN1CCN(C(=O)c2ccco2)CC1	11.4	.	-15.0	.	.	-6.0%	18.5%
O=C(CSc1n[nH]c(-c2ccccc2Cl)n1)NCc1ccc(F)cc1	.	.	.	14.8	0.4	.	.
COc1ccc2ccccc2c1CN1CCN(C(=O)c2ccco2)CC1	58.1*	88.5*	25.6	-26.9	69.0*	?	25.1µM*
O=C(c1cnn(-c2ccc(F)cc2)c1-n1cccc1)N1CCN(c2cccc(Cl)c2)CC1	.	.	.	-2.4	-0.9	.	.
CN(CCNC(=O)C1CCN(S(=O)(=O)N2CCOCC2)CC1)CCc1ccccc1	2.9	28.1	-25.8	-17.7	55.1*	6.9%	4.5%
CC1CCCN(CCC(=O)c2ccc(Br)cc2)C1 (configuration not stated)	0.2	28.9	-49.6	-10.7	-0.8	.	.
O=c1cc(-c2ccc(OCc3ccccc3)cc2)oc2cc(OCc3ccccc3)cc(OCc3ccccc3)c12	0.6	.	2.5	.	.	.	.
COc1ccc(CNCCNC(=O)c2ccco2)c(OC)c1OC	2.0	-6.0	-18.4	-15.1	47.7*	-4.3%	-4.5%
c1ccc(COc2ccc(OCCCCN3CCCCC3)cc2)cc1	4.0	-14.8	-43.6	-11.4	0.3	.	.
Cc1cc(C)cc(-n2ccnc2SCC(=O)Nc2cccc3ccccc23)c1	.	.	.	15.2	0.3	.	.
COC(=O)[C@H]1[C@H](c2ccccc2)[C@H](C(=O)OC)O[C@H]1c1ccccc1	-5.3	.	-8.9	.	.	.	.
Cc1c(/C=C(\C#N)C(=O)Nc2cccc(Cl)c2)c2ccccc2n1Cc1ccccc1	.	.	.	-2.2	3.7	.	.
O=C(CN1CCN(c2ccccn2)CC1)Nc1ccc(OCc2ccccc2)cc1	41.0*	57.3*	?	9.0	12.5	-4.7%	?
COc1cc(CN2CCN(c3ccccc3F)CC2)c([N+](=O)[O-])cc1OC	-0.1	11.0	-4.3	-12.9	36.5*	?	27.3%
CCOC(=O)c1cnn(Cc2ccccc2)c1N	0.3	1.2	8.2	-0.7	-0.4	.	.
COc1cc(C2CC(=O)Nc3cc4c(cc32)OCCO4)cc(OC)c1O (configuration not stated)	.	.	.	-1.9	0.7	.	.
CCOC(=O)c1[nH]c2ccc(Br)cc2c1NC(=O)CCN1CCCC(C)(C)C1	-5.9	-3.7	-28.8	-18.4	60.2*	-12.9%	-2.8%
CCOC(=O)c1ccc(NC(=O)CN2CCN(C(=O)c3ccco3)CC2)cc1	?	67.4*	21.4	-5.8	79.6*	22.4µM*	?
